JMJD2A Tudor inh: JMJD2A Tudor domain (human) inhibition. AID 504339. AlphaScreen JMJD2A-Tudor / H3K4me3 peptide binding. Potency, µM (highest dose often 114 µM), for inactives: at the highest dose activity change, negative = inhibition, usual class: inhibitors. hit rate 4.4% among 390,000; also: potency is read from the fitted curve at half-maximal effect; % is scaled to controls: 0 for no effect and ±100 for the full control effect; nearly all actives have a fitted effect of over 50% in size
G9a block: G9a (human) methyltransferase inhibition | Q96KQ7 | hit rate 8.8% among 350,000 | Potency, µM (titrated, usually from 102 µM), without a hit: at the highest dose activity, negative = inhibition, usual class: inhibitors | G9a H3K9 monomethylation, AlphaScreen, 2 h; also: potency is read from the fitted curve at half-maximal effect; % is scaled to controls: 0 for no effect and ±100 for the full control effect; nearly all actives have a fitted effect of over 75% in size
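Methyltransferase reactions run at room temperature for 2 h (20 nM enzyme, 500 nM biotin-H3K9 peptide, 20 uM SAM) after a 15 min compound preincubation; product detected by AlphaScreen beads and anti-H3K9me1 antibody.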
PI5P4Ka inh: blocks human PI5P4K alpha kinase activity; P48426; PI5P4Kalpha enzyme, ADP-Glo luminescence, 60 min; stronger effect = lower value; max response, %; hit rate 1.2% among 330,000; AID 652105; active = max response of -50% or lower; inconclusive = between -30% and -50%; inactive = -30% or higher; also: value at the top dose of about 77 µM; % is scaled to controls: 0 for no effect and ±100 for the full control effect
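PI5P4Kalpha ADP-Glo assay; 5 microM ATP final; 60 min RT reaction; HEPES pH 7.4/EGTA/CHAPS, 5% DMSO; controls lacking substrate or enzyme; luminescent end-point.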
PLK1 PBD block: inhibitors of human PLK1 polo-box domain binding; hit rate 2.8% among 360,000; Potency, µM, for the others: max response, negative = inhibition, hits mostly inhibitors; P53350; Plk1 PBD binding of FITC phosphopeptide, fluorescence polarization; also: potency is read from the fitted curve at half-maximal effect; series mostly up to about 57 µM; % is scaled to controls: 0 for no effect and ±100 for the full control effect; nearly all actives have a fitted effect of over 65% in size
HP1b binding inh: inhibitors of HP1-beta chromodomain binding to methylated histone tails; hit rate 0.56% among 390,000; AlphaScreen HP1-beta / biotin-H3K9me3 peptide binding; P83916; AID 540317; Potency, µM (highest dose often 114 µM), inactives show at the top dose activity change, negative = inhibition, usual class: inhibitors; also: potency is read from the fitted curve at half-maximal effect; nearly all actives have a fitted effect of over 70% in size
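HP1-beta protein (50 nM final) preincubated 30 min at room temperature with biotinylated H3(1-18)K9me3 peptide (50 nM) in PBS pH 7.4, 0.01% Tween-20, then compound added for 30 min. AlphaScreen streptavidin donor/nickel chelate acceptor beads (10 ug/mL final), 30 min dark, luminescence read.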
BAZ2B block: BAZ2B (human) inhibition; AlphaScreen BAZ2B-H3K14Ac peptide displacement; Potency, µM (series often up to 114 µM), without a hit: top-dose activity change, negative = inhibition, usual class: inhibitors; AID 504333; hit rate 4.4% among 360,000; also: potency is read from the fitted curve at half-maximal effect; % is scaled to controls: 0 for no effect and ±100 for the full control effect; nearly all actives have a fitted effect of over 60% in size
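Protein-peptide AlphaScreen: BAZ2B 50 nM, b-H3K14Ac 50 nM, 1x PBS pH 7.4 + 0.01% Tween-20. Preincubation 30 min RT; cpd 30 min RT (top 110 uM); beads 20 min RT, light-protected.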
The depositor's hits bear a star; ? = inconclusive; . = no result shown; ! = a repeat was not active; [ ] = remark or other dose. This is a sample that favours compounds with a hit; in the whole collection about 12% have one here. Unless noted, calls follow the shape of the dose curve; as a rule, active = well fitted curve in the direction sought with a large enough effect; inconclusive = small, poorly fitted or top-dose-only effect, or another doubt; inactive = no such curve, though single readings can be large; an effect the other way counts as inactive or inconclusive.

SMILES	JMJD2A Tudor inh	G9a block	PI5P4Ka inh	PLK1 PBD block	HP1b binding inh	BAZ2B block
COc1cccc(C(O)c2ncc(-c3ccccc3)[nH]2)c1 (configuration not stated)	.	.	-3	-2%	.	.
Cc1ccc(S(=O)OCC(=O)Nc2cc(Cl)ccc2N2CCOCC2)cc1 (configuration not stated)	?	11%	?	17µM*	19%	-3%
CC(C)C(OC(=O)c1cccs1)C(=O)NCc1ccco1 (configuration not stated)	-19%	0%[12.7 µM]	.	-7%	18%	0%
CCOC(=O)c1cnc(SCC(=O)c2ccccc2)nc1N	-20%	28µM*	.	-23%	3%	.
O=C1NC[C@@H](CCCCN2C[C@H](Cc3ccc(O)cc3)N(CCc3ccccc3)C(=O)C2=O)N(CCc2ccccc2)C1=O	.	.	2	-6%	.	.
CN1C(=O)[C@@](O)(c2cn(C)c3ccccc23)c2cc(F)ccc21	.	.	-2	0%	.	.
COc1cccc(/C=C2/Sc3ccc(C(=O)NCCN4CCCCCC4)cc3NC2=O)c1	?	40µM*	?	-3%	5%	?
COc1ccc(C2Nc3ccccc3C(=O)N2Cc2ccccc2)cc1COc1ccc(Cl)cc1 (configuration not stated)	-3%	.	.	.	.	.
CCN(CC)C(c1ccc(F)cc1)c1nnnn1C1CCCCC1 (configuration not stated)	7%	89µM*	0	-5%	32%	-31%
COc1cc(/C=C(\C#N)c2[nH]nc(N)c2C#N)cc(OC)c1O	-11%	?	-64*	23%	?	6%
COc1cccc(NC(=O)c2cn(C)c(=O)c3cc(OC)c(OC)cc23)c1	?	75%[59 µM]	?	3µM*	-15%	-5%
CC(=NCCc1ccccc1)C1=C(O)CCC1=O	-10%	-1%	.	-13%	5%	-3%
Cc1c(Cl)cccc1NC(=O)CCn1cnnn1	-16%	8%[59 µM]	.	.	14%	-8%
O=c1c2cc3c(cc2nc2sc(Nc4cccc([N+](=O)[O-])c4)nn12)OCO3	-18%	1.4µM*	.	.	43%	?
COc1ccc(/C=C2\SC(=O)N(CCNC(=O)C3CCN(S(=O)(=O)c4cccs4)CC3)C2=O)cc1	-13%	-4%[59 µM]	-4	-6%	3%	3%
S=C(Nc1ccccc1)Nn1cnnc1	-26%	1.4µM*	-3	19µM*	-19%	?
O=[N+]([O-])c1ccc(Cl)c(/C=N/n2c(-c3ccncc3)n[nH]c2=S)c1	3.2µM*	4µM*	-1	-14%	14%	-1%
O=C1C=CC2(O[C@H](c3ccccc3)[C@@H](c3ccccc3)O2)[C@H](Sc2ccccc2O)C1	79µM*	.	-11	2.4µM*	?	.
N#CC1=C(N)Nc2ncnn2C1c1ccc(F)cc1 (configuration not stated)	-4%	40µM*	-26	6%	40%	14%
Cc1sc2nc(CN3CCOCC3)nc(Oc3ccc(NC(=O)c4ccco4)cc3)c2c1C	-27%[57.1 µM]	50µM*!	-1	?	-26%	-34%
O=C(NN=Cc1ccc2c(c1)CCC2)c1cccc([N+](=O)[O-])c1	.	.	-3	-5%	.	.
COc1ccc(C(=O)NCCn2cc(SCC(=O)Nc3cccc(C)c3)c3ccccc32)cc1	-16%	-31%[59 µM]	.	.	33%	50µM*
CC[N+]1=C(C)C(C)(C)c2cc(C)ccc21	-4%[11.4 µM]	?	-4	?	-2%	45µM*
CN(C)c1nc(C(=O)O)nc(N2CCOCC2)n1	32µM*	?	1	-2%	0%	-28%
O=C(O)c1cccc2c1C(=O)c1ccc(-c3ccc(F)cc3OCc3ccccc3)cc1S2(=O)=O	?	-13%[0.501 µM]	-27	21µM*	-2%	79µM*
SMILES	JMJD2A Tudor inh	G9a block	PI5P4Ka inh	PLK1 PBD block	HP1b binding inh	BAZ2B block
Cc1ccc(-c2c3c(=O)n(C)c(=O)n(C)c3c3c(C(F)(F)F)nc4ccccc4n23)cc1	22%	48%[59 µM]	.	.	92%	20%
Cc1cc2n(n1)CCCN2C(=O)Nc1ccc(F)c(Cl)c1	-2%	10%[59 µM]	.	.	10%	5%[57.1 µM]
COCCn1c(C)cc(C(=O)COC(=O)c2cncc(Br)c2)c1C	-19%	?	0	-9%	-1%	?
O=C(Cn1c(=O)c2cc(Cl)ccc2n2nncc12)Nc1ccccc1	-12%	1%[59 µM]	.	.	24%	1%
CN(C)c1nc(N)nc2c1ncn2C1OC(CO)CC1O (configuration not stated)	.	.	3	-10%	.	.
O=C(CCCn1c(=S)[nH]c2ccccc2c1=O)N1CCCCC1	56µM*	?	5	-4%	35%	4%
Cc1ccc(-n2c(O)c(/C=N/NC(=O)C3COc4ccccc4O3)c3ccccc3c2=O)cc1 (configuration not stated)	-29%	-12%[59 µM]	?	19%	7%	-29%
O=C(CCC(=O)N(CC(=O)NC1CCCC1)c1ccccc1F)Nc1nccs1	7%	16%	2	2%	32%	2%
CC1(C)C(=O)C=C[C@]2(C)C1CC(=O)[C@]1(C)C2CC[C@@]2(C)C(c3ccoc3)OC(=O)C3O[C@@]321 (some centres not stated)	.	-50%[2.33 µM]	.	.	.	.
Cc1ccc(C)c(Cn2nnc(C(=O)NCc3ccc(Cl)cc3Cl)c2N)c1	-16%	-23%[59 µM]	.	.	10%	?
Cn1cccc1/C=N/NC(=O)CNc1ccc2ccccc2c1	56µM*	4µM*	9	-7%	?	25µM*
Cc1ccc(S(=O)(=O)NC(C)C(=O)Nc2ccc3c(c2)OCO3)cc1 (configuration not stated)	-8%	50µM*	-14	-4%	17%	11%
O=S(=O)(c1nccs1)N1CCN(c2nc(-c3cccs3)nc3ccccc23)CC1	-18%	.	.	.	37%	.
COc1ccc2c(C)nc(Nc3nc(-c4ccccc4)cc(=O)[nH]3)nc2c1	?	?	-6	3%	22%	79µM*
O=C(CNC(=O)c1ccco1)OCc1cccc(Cl)c1	-3%[57.1 µM]	50µM*	-2	-8%	48%	0%
Cc1cc(N)ccc1N=Nc1c(C)n(C)n(-c2ccccc2)c1=O	?	17%[59 µM]	0	-14%	5%	-9%
Clc1ccccc1-c1nnc(COc2ccccc2)o1	47%	-4%[59 µM]	.	.	98%	6%
CC1CCN(S(=O)(=O)c2ccc3c(c2)oc(=O)n3CC(=O)NCc2ccc(F)cc2)CC1	-19%	-20%[59 µM]	.	.	27%	-29%
OC(c1ccc(F)c(F)c1)c1nc(-c2cccc3cccnc23)cs1 (configuration not stated)	.	.	2	-5%	.	.

High-throughput results: PubChem BioAssay, National Center for Advancing Translational Sciences (NCATS)
